Six compounds from PubChem BioAssay (NCATS) can be followed below.

Inconclusive results are not listed. Active and inactive are the calls of the source. Calls follow the shape of the dose curve; as a rule, active = well fitted inhibition curve with a large enough effect; inconclusive = small, poorly fitted or top-dose-only effect; inactive = flat fitted curve, though single readings scatter.

Test [1] deals with Luciferin 4-monooxygenase (Photinus pyralis) (UniProt P08659). The test is described as follows: Biochemical firefly luciferase enzyme assay for NPC (AID 624030).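 Also: purified P. pyralis luciferase at 10 nM with luciferin and ATP substrate; nearly all actives have a fitted effect of over 70% in size.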 Summed up:
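Purified P. pyralis luciferase at 10 nM in 50 mM Tris Acetate (final), luminescence read within 5 minutes of enzyme addition to compounds. Activity normalised to PTC124 versus DMSO; concentration-response curves classed by r2, magnitude and activity.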

For a further test, the system named is CP215. The test is described as follows: qHTS profiling for inhibitors of Plasmodium falciparum proliferation (AID 504749). Also: nearly all actives have a fitted effect of over 60% in size. Also: potency is read from the fitted curve at half-maximal effect. The note with it: P. falciparum in erythrocytes, SYBR Green DNA, 72 h; series mostly up to 28.7 µM. Summed up: (§1)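 Each compound contacts P. falciparum-infected red blood cells for 72 h at 37 C; lysis buffer (Tris, EDTA, saponin, Triton X, SYBR Green I) is added and fluorescence measured next morning; values normalized to controls.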

Another test concerns CP260. The description is as above. The note with it: P. falciparum in erythrocytes, SYBR Green DNA, 72 h; series mostly up to 28.7 µM. The gist of the method: as §1
The next test relates to CP266. The description is as above. As to conditions: P. falciparum in erythrocytes, SYBR Green DNA, 72 h; series mostly up to 28.7 µM. The gist of the method: as §1
Another test concerns CP268. The test is described as above. The note with it: P. falciparum in erythrocytes, SYBR Green DNA, 72 h; series mostly up to 28.7 µM. Summed up: as §1
The test system of the next test is CP291. The test is described as above. As to conditions: P. falciparum in erythrocytes, SYBR Green DNA, 72 h; series mostly up to 28.7 µM. Summed up:
as §1

In another test the test system is CP297. Described as above. The note with it: P. falciparum in erythrocytes, SYBR Green DNA, 72 h; series mostly up to 28.7 µM. Summed up: as §1
The subject of a further test is CP305. The description is as above. As to conditions: P. falciparum in erythrocytes, SYBR Green DNA, 72 h; series mostly up to 28.7 µM. Summed up:
as §1

A further test relates to CP335. The test is described as above. As to conditions: P. falciparum in erythrocytes, SYBR Green DNA, 72 h; series mostly up to 28.7 µM. The gist of the method:
as §1

A further test has as its system DIV14. The test is described as above. As to conditions: P. falciparum in erythrocytes, SYBR Green DNA, 72 h; series mostly up to 28.7 µM. Summed up: as §1
The test system of the next test is DIV17. Described as above. As to conditions: P. falciparum in erythrocytes, SYBR Green DNA, 72 h; series mostly up to 28.7 µM. Summed up: as §1
Another test concerns FAB9. Described as above. The note with it: P. falciparum in erythrocytes, SYBR Green DNA, 72 h; series mostly up to 28.7 µM. The gist of the method:
as §1

A further test has as its system GB4. Described as above. The note with it: P. falciparum in erythrocytes, SYBR Green DNA, 72 h; series mostly up to 28.7 µM. The gist of the method: as §1
The next test concerns HB3. Described as above. As to conditions: P. falciparum in erythrocytes, SYBR Green DNA, 72 h; series mostly up to 28.7 µM. Summed up:
as §1

A further test deals with ICS. The test is described as above. As to conditions: P. falciparum in erythrocytes, SYBR Green DNA, 72 h; series mostly up to 28.7 µM. Summed up:
as §1

Another test relates to JCK. The description is as above. As to conditions: P. falciparum in erythrocytes, SYBR Green DNA, 72 h; series mostly up to 28.7 µM. The gist of the method: as §1
For another test, the system named is P93_24. The description is as above. The note with it: P. falciparum in erythrocytes, SYBR Green DNA, 72 h; series mostly up to 28.7 µM. Summed up:
as §1

The test system of another test is PC26. The description is as above. The note with it: P. falciparum in erythrocytes, SYBR Green DNA, 72 h; series mostly up to 28.7 µM. Summed up: as §1
A further test relates to PC49. The test is described as above. As to conditions: P. falciparum in erythrocytes, SYBR Green DNA, 72 h; series mostly up to 28.7 µM. Summed up: as §1
The next test deals with TAB109. Described as above. As to conditions: P. falciparum in erythrocytes, SYBR Green DNA, 72 h; series mostly up to 28.7 µM. Summed up:
as §1

Chain of Luciferin 4-monooxygenase (Photinus pyralis) (P08659 whole entry, looked up): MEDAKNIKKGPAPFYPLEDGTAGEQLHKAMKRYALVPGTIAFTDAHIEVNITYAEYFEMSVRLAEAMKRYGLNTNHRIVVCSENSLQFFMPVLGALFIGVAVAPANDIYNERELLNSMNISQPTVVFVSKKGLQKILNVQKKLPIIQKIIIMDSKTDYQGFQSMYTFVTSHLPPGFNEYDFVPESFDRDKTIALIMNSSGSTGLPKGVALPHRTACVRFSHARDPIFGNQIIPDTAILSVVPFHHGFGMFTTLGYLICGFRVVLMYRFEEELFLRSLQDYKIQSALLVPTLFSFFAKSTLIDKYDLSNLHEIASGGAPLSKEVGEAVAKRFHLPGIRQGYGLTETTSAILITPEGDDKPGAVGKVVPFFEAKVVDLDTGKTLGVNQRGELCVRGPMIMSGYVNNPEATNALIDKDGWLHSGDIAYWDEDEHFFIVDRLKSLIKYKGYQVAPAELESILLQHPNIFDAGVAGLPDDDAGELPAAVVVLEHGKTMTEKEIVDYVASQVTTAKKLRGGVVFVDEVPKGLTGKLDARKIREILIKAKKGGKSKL

Regarding `OCCN1CC(O)C(O)C(O)C1CO` (stereo not given), the Potency result (in [1]; with CP215; with CP260; with CP266; with CP268; in the test with CP291) was “inactive” in each case. In addition, the Potency result in the test with CP297, in the test with CP305, in the test with CP335, in the test on DIV14, in the test with DIV17 and in the test on FAB9 was “inactive” each time. Moreover, the Potency result in the test with GB4, in the test with HB3, with ICS, with JCK, in the test on P93_24 and in the test with PC26 was “inactive” throughout. Further, the Potency result in the test with PC49 and with TAB109 was “inactive” in each case.
As for `O=C1C(I)=CC(=C(c2cc(I)c(O)c(I)c2)c2ccccc2C(=O)O)C=C1I`, the Potency result in the test on CP215, with CP260, in the test with CP266, in the test with CP268, with CP291 and with CP297 was “inactive” throughout. Besides, the Potency result in the test with CP305, in the test on CP335, in the test on DIV14, in the test on DIV17, with FAB9 and in the test on GB4 was “inactive” each time. Besides, the Potency entry in the test on HB3, in the test on ICS, in the test with JCK, with P93_24, in the test with PC26 and with PC49 was “inactive” in each case. Moreover, the Potency result in the test with TAB109 was “inactive”.
On to `COc1cccc2c1C(=O)c1c(O)c3c(c(O)c1C2=O)C[C@@](O)(C(=O)CO)C[C@@H]3OC1CC(N)C(O)C(C)O1` (stereo not given in full), for which the Potency entry in test [1] is “inactive”. Also, the Potency in the test with CP215 is 3790 nM (active); in the test with CP260, 708 nM (active); in the test with CP266, 3380 nM (active); with CP268, 3790 nM (active); in the test with CP291, 3380 nM (active); with CP297, 1900 nM (active). For the same compound, the Potency with CP305 was 3380 nM (active); in the test with CP335 it was 1200 nM (active); in the test on DIV14, 1690 nM (active); in the test on DIV17 it was 1690 nM (active); in the test on FAB9, 3160 nM (active); in the test with GB4, 1690 nM (active). Moreover, the Potency is 2000 nM (active) in the test on HB3; 631 nM (active) with ICS; 12600 nM (active) in the test with JCK; 2000 nM (active) with P93_24; 4780 nM (active) in the test with PC26; 5620 nM (active) in the test on PC49. The Potency with TAB109 was 2000 nM (active).
Take `CC(O)C1CCC2C3CCC4CC(O)CCC4(C)C3CCC12C` (stereo not given): the Potency entry (in test [1]; in the test on CP215; in the test with CP260; in the test with CP266; with CP268; in the test on CP291) was “inactive” throughout. For the same compound, the Potency entry in the test on CP297, in the test with CP305, in the test on CP335, in the test with DIV14, with DIV17 and in the test with FAB9 was “inactive” each time. The Potency entry in the test on GB4, in the test with HB3, with ICS, with JCK, with P93_24 and in the test on PC26 was “inactive” throughout. Moreover, the Potency result with PC49 and in the test on TAB109 was “inactive” throughout.
For `Cc1ccccc1N1C(=O)c2cc(N)ccc2N/C1=C\F`, the Potency result (in test [1]; in the test on CP215; in the test on CP260; with CP266; in the test with CP268; with CP291) was “inactive” each time. For the same compound, the Potency entry in the test with CP297, with CP305, with CP335, in the test with FAB9, with GB4 and in the test with HB3 was “inactive” throughout. In addition, the Potency entry with JCK, in the test on P93_24, in the test on PC26, with PC49 and in the test with TAB109 was “inactive” in each case.
`C[n+]1c2cc(N)ccc2cc2ccc(N)cc21`: the Potency entry in [1] was “inactive”. For the same compound, the Potency in the test on CP215 was 1070 nM (active); in the test on CP260 it was 316 nM (active); in the test on CP266, 1350 nM (active); in the test with CP268, 757 nM (active); with CP291 it was 1200 nM (active); in the test on CP297 it was 1350 nM (active). For the same compound, the Potency is 757 nM (active) in the test on CP305; 849 nM (active) in the test with CP335; 213 nM (active) in the test with DIV14; 269 nM (active) in the test on DIV17; 199 nM (active) in the test with FAB9; 213 nM (active) in the test on GB4. Further, the Potency with HB3 is 447 nM (active); with JCK, 794 nM (active); with P93_24, 562 nM (active); in the test on PC26 it was 1350 nM (active); in the test with PC49, 447 nM (active); in the test with TAB109 it was 447 nM (active).
